Assay outcomes as filed in PubChem BioAssay.
Pf Dd2 inh = Plasmodium falciparum Dd2 growth inhibition; P. falciparum Dd2 growth, SYBR Green, 72 h; Potency, µM (series often up to 28.9 µM), hits mostly inhibitors; 120,000 tested, 4.3% active; active = well fitted inhibition curve with a large enough effect; also: nearly all actives have a fitted effect of over 65% in size
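Infected erythrocytes (Dd2, 0.3% parasitemia, 2.5% hematocrit final) are added to compound in RPMI-1640/Albumax II medium, grown 72 h at 37C in low oxygen, then lysed with saponin/Triton-X containing SYBR Green and read by fluorescence.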
Numbers stand for hits; [ ] = remark or other dose. The sample as a whole holds a higher share of hits than the screen did.

What do the screens show for `Cc1cccc(NC(=O)C2CCN(S(=O)(=O)c3c(C)noc3/C=C/c3ccco3)CC2)c1C`?
Pf Dd2 inh: inactive

What do the screens show for `CC1(C(=O)N2CCC(c3ccccc3)CC2)CCc2cnc(Nc3ccncc3)nc21` (stereo not given)?
Pf Dd2 inh: 10µM

Results for O=C(CCc1ccccc1)N(Cc1cccnc1)c1nc2c(F)cccc2s1 ?
Pf Dd2 inh: inactive

How did CC(=O)N1CCC(N2CC3(C2)C(=O)N(Cc2ccccc2Cl)C(=O)[C@@H]2C[C@@H](O)CN23)CC1 do in these assays?
Pf Dd2 inh: 7.1µM

Results for Cc1cc(-n2nnnc2N2CCN(C(=O)Nc3ccc(C)c(F)c3)CC2)ccc1F ?
Pf Dd2 inh: 5.01µM

What do the screens show for `CCN1C(=O)N(c2ccc(C(C)=O)cc2)S(=O)(=O)c2ccccc21`?
Pf Dd2 inh: inactive

How did CN1C[C@H](C(=O)Nc2ccncn2)C[C@H]1c1cccc(C(F)(F)F)c1 do in these assays?
Pf Dd2 inh: inactive

How did CCn1c(C2CCCN(C(=O)CN3C(=O)NC(=O)C3(C)C)C2)nn(C)c1=O (stereo not given) do in these assays?
Pf Dd2 inh: inactive

What do the screens show for `Cc1nn(-c2ccccn2)c(C)c1[C@@H]1C=C[C@@H](NC(=O)CCC(=O)O)C1`?
Pf Dd2 inh: inactive

How did Cc1ccc(C2Cn3nnc(C(=O)N4CCC(C(=O)NCc5ccncc5)CC4)c3CO2)cc1 (stereo not given) do in these assays?
Pf Dd2 inh: inactive

Results for CN1C(=O)[C@@H]2C[C@@H](O)CN2C2(CN(Cc3cccc(F)c3)C2)C1=O ?
Pf Dd2 inh: inactive

Results for CCC(C)NC(=O)C1COC2(CCN(C(=O)c3ccc(F)cc3)CC2)N1C(=O)c1ccccc1 (stereo not given) ?
Pf Dd2 inh: inactive

How did CC(C)(C)OC(=O)N1CCC(c2c(C(=O)Nc3ccc4c(c3)OCCO4)cnn2-c2ccc(F)cc2F)CC1 do in these assays?
Pf Dd2 inh: 4µM

What do the screens show for `CS(=O)(=O)N1C[C@@H](COc2cccnc2)[C@H](c2ccccn2)C1`?
Pf Dd2 inh: inactive

Results for COC[C@@H]1CN(S(=O)(=O)c2ccccc2F)C[C@H]1c1ccncc1 ?
Pf Dd2 inh: inactive

Results for Cn1nc(C2CCN(C(=O)Nc3ccccc3)CC2)[nH]c1=O ?
Pf Dd2 inh: inactive

Results for CCCn1c(C)cnc1CC1CCCN(S(=O)(=O)CCC)C1 (stereo not given) ?
Pf Dd2 inh: inactive

How did CN1C(=O)CO[C@H](c2ccc(NC(=O)C(C)(C)C)cc2)[C@H]1CO do in these assays?
Pf Dd2 inh: inactive

How did c1cncc(CN2CCOC[C@H]2c2ncc(-c3cccnc3)[nH]2)c1 do in these assays?
Pf Dd2 inh: inactive

How did CCN1CCN(CCNc2ncncc2-c2nc(-c3ccccc3)no2)CC1 do in these assays?
Pf Dd2 inh: inactive

How did COc1ccccc1C(=O)NC1CC(=O)N(Cc2cccc(F)c2)C1 (stereo not given) do in these assays?
Pf Dd2 inh: inactive

How did COc1ccc(N2C(=O)CSC23C(=O)N(Cc2ccccc2F)c2ccccc23)cc1Cl (stereo not given) do in these assays?
Pf Dd2 inh: inactive

Results for CC(C)NC(=O)N1CC2ON=C(C(=O)NCCc3ccc(Cl)cc3)C2C1 (stereo not given) ?
Pf Dd2 inh: inactive

Results for COc1ccc(-c2nc(C)nc3c2CN(C(=O)c2ccccn2)CC3)cc1 ?
Pf Dd2 inh: inactive

Results for CCCCCC(=O)Nc1nc2c(s1)C[C@@H]1[C@](C)(CO)[C@H](O)CC[C@@]1(C)[C@@H]2CC(=O)NC1CCCCC1 ?
Pf Dd2 inh: inactive

What do the screens show for `CCOc1ccc(Nc2ncnc3onc(-c4ccc(Cl)cc4)c23)cc1`?
Pf Dd2 inh: inactive

What do the screens show for `CCC(=O)N1Cc2ccccc2CC2(CCCCN2Cc2ccccn2)C1` (stereo not given)?
Pf Dd2 inh: inactive

What do the screens show for `Cn1c(=O)n([C@H]2CCCN(C(=O)C3CC3)C2)c2ncccc21`?
Pf Dd2 inh: inactive

How did O=C(Cn1cc(SCc2ccccc2F)c2ccccc21)N1CCCC1 do in these assays?
Pf Dd2 inh: inactive

What do the screens show for `COc1cccc(NC(=O)N[C@H]2CCN(C(=O)c3cccn3C)[C@@H]2C(=O)N[C@H](Cc2ccccc2)C(N)=O)c1`?
Pf Dd2 inh: inactive

Results for CCC1CCCCN1S(=O)(=O)c1ccc(C(=O)Nc2sc3c(c2C(=O)NC)CCC3)cc1 (stereo not given) ?
Pf Dd2 inh: 13µM

How did O=C(c1nccc2ccccc12)N1CCC(n2cc(-c3nc(-c4ccccc4)no3)nn2)C1 (stereo not given) do in these assays?
Pf Dd2 inh: inactive

What do the screens show for `COc1ccc(CNC(=O)CCC(=O)N2CC3CCCN3c3ccccc32)c(OC)c1` (stereo not given)?
Pf Dd2 inh: inactive

What do the screens show for `CCc1noc(-c2nc(-c3ccc(OC)c(F)c3)no2)n1`?
Pf Dd2 inh: inactive

What do the screens show for `COc1ccc(NC(=O)c2cc3c(n2C)CCN(Cc2ccc(F)cc2)C3)cc1`?
Pf Dd2 inh: 2.5µM

Results for COc1ccc(-c2nc3c(c(SCc4ccc(Br)cc4)n2)Cc2c(CO)cnc(C)c2O3)cc1 ?
Pf Dd2 inh: 1.12µM

Results for COc1ccc2[nH]c3c(c2c1)CCNC31CCN(C(=O)Cc2ccncc2)CC1 ?
Pf Dd2 inh: inactive

What do the screens show for `Cc1ccc(CN2CCCC3(CN[S+](=O)([O-])c4ccccc4N3)C2)cc1` (stereo not given)?
Pf Dd2 inh: inactive

How did OCCCn1cnc(-c2ccccc2)c1-c1ccc(-c2ccn[nH]2)o1 do in these assays?
Pf Dd2 inh: inactive

What do the screens show for `COC(=O)c1c(-c2ccc(Cl)cc2)noc1N1CCN(c2ccc(F)cc2)CC1`?
Pf Dd2 inh: inactive

What do the screens show for `COc1ccc(OC)c(NC(=O)CSc2ccc(-c3sc(C)nc3C)nn2)c1`?
Pf Dd2 inh: inactive

Results for CC(C)(C)OC(=O)N1CC(Nc2ccc(Oc3ccccc3)cc2)C1 ?
Pf Dd2 inh: inactive

Results for CS(=O)(=O)N1CCCC1c1noc(CCC(=O)NC2CC2)n1 (stereo not given) ?
Pf Dd2 inh: inactive

Results for CN(CC1CCCN(CCc2cccc(C(F)(F)F)c2)C1)C(=O)c1ccc2[nH]ccc2c1 (stereo not given) ?
Pf Dd2 inh: 10µM

What do the screens show for `O=C(C[C@H]1NC(=O)c2ccccc2NC1=O)Nc1ccc(C(F)(F)F)cc1`?
Pf Dd2 inh: inactive

How did O=C(N[C@H]1CO[C@H]2[C@@H]1OC[C@@H]2n1nnnc1Oc1cccc(N2CCOCC2)c1)N1CCOCC1 do in these assays?
Pf Dd2 inh: inactive

What do the screens show for `CCOC(=O)c1cc(-c2ccccc2)n(CCC(=O)Nc2ccc(C)cc2Cl)c1C`?
Pf Dd2 inh: inactive

What do the screens show for `O=C(O)c1cccc(-c2n[nH]c3c2CC(=O)N(CCOc2ccccc2)C3)c1`?
Pf Dd2 inh: inactive

Results for OCCOCCn1cnc(-c2ccccc2)c1-c1ccc(-n2cccn2)cc1 ?
Pf Dd2 inh: inactive

How did Cc1ccc(CN(Cc2cccn2-c2nnc(N3CCCC3=O)s2)C(=O)Nc2cc(C)cc(C)c2)cc1 do in these assays?
Pf Dd2 inh: 3.16µM

How did Cc1cccc(CCNC(=O)c2cc3c(=O)[nH]c4ccc(C)cc4c3s2)c1 do in these assays?
Pf Dd2 inh: inactive

How did CSc1ccc(-c2ccc3c(c2)C(=O)N2CCN(C(=O)CCC(=O)O)C[C@@H]2C(=O)N3)cc1 do in these assays?
Pf Dd2 inh: inactive

Results for CCN(CC)C(=O)c1sc2c(c1C)c(=O)n(-c1ccccc1)c(=O)n2Cc1cc(=O)n2ccccc2n1 ?
Pf Dd2 inh: inactive
